Experimental data reported in PubChem BioAssay (NCATS).
Inconclusive results are not listed. A number with no mark means an inactive call. Calls of active or inactive are those of the source. The call rests on the fitted dose curve; in most records, active means well fitted curve in the direction sought with a large enough effect; inconclusive means small, poorly fitted or top-dose-only effect, or another doubt; inactive means no such curve, though single readings can be large; an effect the other way counts as inactive or inconclusive.

What was measured:
[1] = target: Cellular tumor antigen p53 (Homo sapiens) (UniProt P04637); assay: Primary qHTS for small molecule compounds that upregulate eGFP-tagged delta133p53alpha (in N-terminal) cells. (AID 2060322); conditions: NCI-H358 eGFP-delta133p53alpha fluorescence, 24 h; activation: active compounds read high; further: nearly all actives have a fitted effect of over 75% in size;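 on activation: 0% = DMSO vehicle and 100% = reference activator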
Outline: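 NCI-H358 cells pre-induced 24 h with 10 ng/ml doxycycline to express N-terminal eGFP-delta133p53alpha, then dosed 24 h at 37C without doxycycline; fixed, Hoechst-stained, GFP intensity by laser scanning cytometry, normalized to DMSO (0%) and 57.5 uM 5-azacytidine (100%).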

[2] = target: Aldehyde dehydrogenase, mitochondrial (Homo sapiens) (UniProt P05091); assay: qHTS for Inhibitors of the Aldehyde Dehydrogenase Family (ALDH2) Primary screen (AID 2061308); conditions: ALDH2 enzyme inhibition qHTS, 1536-well; series mostly up to 56 µM; further: nearly all actives have a fitted effect of over 55% in size
[3] = target: Retinaldehyde dehydrogenase 3 (Homo sapiens) (UniProt P47895); assay: qHTS for Inhibitors of the Aldehyde Dehydrogenase Family (ALDH1A3) Confirmatory screens (AID 2061311); conditions: ALDH inhibition qHTS; series mostly up to 46 µM; further: nearly all actives have a fitted effect of over 60% in size
[4] = target: Retinal dehydrogenase 2 (Homo sapiens) (UniProt O94788); assay: qHTS for Inhibitors of the Aldehyde Dehydrogenase Family (ALDH1A2) Confirmation screens (AID 2061314); conditions: ALDH1A2 enzyme inhibition qHTS confirmation; series mostly up to 45.9 µM; further: nearly all actives have a fitted effect of over 65% in size
[5] = target: Retinaldehyde dehydrogenase 3 (Homo sapiens) (UniProt P47895); assay: qHTS for Inhibitors of the Aldehyde Dehydrogenase Family (ALDH1A3) Primary screen (AID 2061315); conditions: ALDH inhibition qHTS; series mostly up to 56 µM
[6] = target: Aldehyde dehydrogenase 1A1 (Homo sapiens) (UniProt P00352); assay: qHTS for Inhibitors of the Aldehyde Dehydrogenase Family (ALDH1A1) Confirmatory screens (AID 2061316); conditions: ALDH inhibition qHTS; series mostly up to 47.3 µM; further: nearly all actives have a fitted effect of over 65% in size
[7] = target: Retinaldehyde dehydrogenase 3 (Homo sapiens) (UniProt P47895); assay: qHTS for Inhibitors of the Aldehyde Dehydrogenase Family (ALDH1A3) Validation screen (AID 2061312); conditions: ALDH1A3 enzyme inhibition qHTS validation, fluorescence; series mostly up to 84.7 µM; further: nearly all actives have a fitted effect of over 45% in size
Potency means the concentration at half of the fitted maximal effect.

Cellular tumor antigen p53 (Homo sapiens), sequence (P04637 whole entry, looked up): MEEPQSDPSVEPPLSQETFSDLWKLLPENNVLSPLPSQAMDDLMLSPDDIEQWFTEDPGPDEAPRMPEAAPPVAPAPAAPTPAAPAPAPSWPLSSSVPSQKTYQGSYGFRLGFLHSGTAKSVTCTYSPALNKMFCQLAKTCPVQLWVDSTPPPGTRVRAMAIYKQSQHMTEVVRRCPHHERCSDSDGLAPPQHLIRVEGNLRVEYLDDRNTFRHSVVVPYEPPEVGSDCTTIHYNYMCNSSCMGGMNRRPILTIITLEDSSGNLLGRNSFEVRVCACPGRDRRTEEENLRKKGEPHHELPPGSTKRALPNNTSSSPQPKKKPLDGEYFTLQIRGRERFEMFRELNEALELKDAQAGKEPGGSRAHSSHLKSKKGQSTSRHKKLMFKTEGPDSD

`CC/C=C\CCO[C@@H]1O[C@H](CO[C@@H]2OC[C@H](O)[C@H](O)[C@H]2O)[C@@H](O)[C@H](O)[C@H]1O` was tested, and the activation [1] was -3.57% and the Potency [2] was “inactive”.

In the case of `CC1=C(C(=O)O[C@@H]2O[C@H](COC3OCC(O)C(O)C3O)[C@@H](O)[C@H](O)[C@H]2O)C(C)(C)CCC1` (some centres not stated), the activation [1] is reported as -13% and the Potency [2] is reported as “inactive”.

For `C=C1C(=O)O[C@@H]2C3C(=C(C)[C@@H](O)[C@@H](OC(=O)/C(=C/C)COC(C)=O)[C@@H]12)C(=O)[C@H]1O[C@@]31C` (some centres not stated), the Potency [1] was 2.08 µM (active), the Potency [2] was “inactive” and the Potency [3] was “inactive”. For the same compound, the Potency [4] was 0.98 µM (active), the Potency [5] was “inactive” and the Potency [6] was “inactive”.

With `CC(=O)c1c(C)cc2cccc(O)c2c1O[C@@H]1O[C@H](CO)[C@@H](O)[C@H](O)[C@H]1O` the activation [1] was -2.29%, the Potency [2] was “inactive” and the Potency [3] was 3.12 µM (active). For the same compound, the Potency [4] was “inactive”.

In the case of `O=[N+]([O-])c1ccc(-[n+]2nc(-c3ccccc3)nn2-c2ccc(I)cc2)cc1`, the activation [1] is reported as -2.39%, the Potency [2] is reported as “inactive” and the Potency [3] is reported as 11.3 µM (active). For the same compound, the Potency [7] was 17.8 µM (active).

`CC1=CC2C(CC1OC1OC(CO)C(O)C(O)C1O)C(C)CC(=O)C2C(C)C` (configuration not stated) was tested, and the activation [1] was 4.58% and the Potency [2] was “inactive”.

For `CCCC/C=C\CCCCCc1cc(=O)c2ccccc2n1C`, the activation [1] was -0.893%, the Potency [2] was 8.91 µM (active) and the Potency [3] was “inactive”. For the same compound, the Potency [4] was 6.97 µM (active) and the Potency [5] was “inactive”.

For `CC(=O)N[C@H]1[C@H](O[C@H]2CC[C@@]3(C)C(CC[C@]4(C)C3CC=C3C5CC(C)(C)CC[C@]5(C(=O)O)[C@H](O[C@@H]5O[C@H](CO)[C@@H](O)[C@H](O)[C@H]5O)C[C@]34C)C2(C)C)O[C@H](CO[C@@H]2OC[C@H](O)[C@H](O)[C@H]2O[C@@H]2OC[C@@H](O)[C@H](O)[C@H]2O)[C@@H](O)[C@@H]1O` (some centres not stated), the activation [1] was -9.16% and the Potency [2] was “inactive”.

`OC[C@H]1O[C@@H](Oc2cc(O)cc(-c3cc4ccc(O)cc4o3)c2)[C@H](O)[C@@H](O)[C@@H]1O` was tested, and the activation [1] was 13.4%, the Potency [2] was “inactive” and the Potency [3] was 12.3 µM (active).

For `CC1=CC(=O)CC(C)(C)C1/C=C/C(C)O[C@@H]1O[C@H](CO)[C@@H](O)[C@H](O)[C@H]1O[C@@H]1OC[C@](O)(CO)[C@H]1O` (some centres not stated), the activation [1] was -2.68% and the Potency [2] was “inactive”.

With `COc1ccc(CC2C(=O)NC(C)C(=O)N(C)C3Cc4ccc(cc4)Oc4cc(ccc4OC4OC(CO)C(O)C(O)C4O)CC(C(=O)NC(C)C(=O)NC(C)C(=O)N2C)N(C)C3=O)cc1` (configuration not stated) the Potency [1] was 5.09 µM (active), the Potency [2] was “inactive” and the Potency [3] was 4.78 µM (active).

With `CC(=O)CC1CCC(C(C)C(=O)OCC(O)CO)O1` (configuration not stated) the activation [1] was -0.763%, the Potency [2] was “inactive” and the Potency [3] was 4.49 µM (active). The Potency [5] was 15.8 µM (active) and the Potency [6] was 15.9 µM (active).

With `Cc1cc(N=Nc2ccc(S(=O)(=O)Nc3ccccn3)cc2)c(N)cc1O` the activation [1] was -5%, the Potency [2] was “inactive” and the Potency [3] was 11.3 µM (active). For the same compound, the Potency [6] was 11.3 µM (active).

With `CC(=O)NCC1CN(c2ccc(-c3ccc(CNCc4cn[nH]n4)cc3)c(F)c2)C(=O)O1` (configuration not stated) the activation [1] was -4.77%, the Potency [2] was “inactive” and the Potency [7] was 3.98 µM (active).
